# Inconclusive results are not listed. Activity calls are given as the source filed them. Rule for the calls: active = hit-call score of the fitted dose curve at least 0.9, where 1 is the maximum; inconclusive = response in the unintended direction; inactive = score below 0.9.
# Legend:
# [1] = target: human Caspase 2 (CASP2), CASP2 (gene 835) (UniProt P42575); experiment: NVS_ENZ_hCASP2: NovaScreen (NVS) Enzymatic Assay for human Caspase 2 (CASP2) (AID 2283135)
# In short: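 Single-point duplicate testing at 25 uM preceded concentration series topping at 50 uM. Activity of the recombinant E. coli-derived protease was followed by fluorescent substrate cleavage 1 h post-dosing, relative to DMSO.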
# [2] = target: human Protein Tyrosine Phosphatase Non-receptor Type 2 (PTPN2), PTPN2 (gene 5771) (UniProt P17706); experiment: NVS_ENZ_hPTPN2: NovaScreen (NVS) Enzymatic Assay for human Protein Tyrosine Phosphatase Non-receptor Type 2 (PTPN2) (AID 2283207)
# In short: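 Activity measured as fluorescence after mobility-shift separation of substrate and product, 1 h after compound. Duplicate single-point 25 uM primary testing, concentration series for actives; inhibition scored as signal loss relative to DMSO baseline.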
# [3] = target: human Caspase 10 (CASP10), CASP10 (gene 843) (UniProt Q92851); experiment: NVS_ENZ_hCASP10: NovaScreen (NVS) Enzymatic Assay for human Caspase 10 (CASP10) (AID 2283133)
# In short: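 Fluorescence-intensity enzyme read-out of E. coli-expressed CASP10 activity, 1 h after compound. Single-point duplicates at 25 uM preceded concentration-response testing (top 50 uM) of hits; inhibition expressed as signal loss versus DMSO.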
# PPP2CA (gene 5515) = PPP2CA (gene 5515) (UniProt P67775); experiment: NVS_ENZ_hPPP2CA: NovaScreen (NVS) Enzymatic Assay for human Protein Phosphatase 2 Aatalytic subunit Alpha (PPP2CA) (AID 2283199)
# In short: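 Cell-free phosphatase activity: fluorescent substrate turnover by recombinant human enzyme, resolved by mobility shift at 1.33 h. Compounds passing the 25 uM duplicate primary screen were rerun in singleton series with a 50 uM top concentration.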
# [4] = target: human Phosphatase and Tensin Homolog (PTEN), PTEN (gene 5728) (UniProt P60484); experiment: NVS_ENZ_hPTEN: NovaScreen (NVS) Enzymatic Assay for human Phosphatase and Tensin Homolog (PTEN) (AID 2283203)
# In short: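 Loss of fluorescent product signal after mobility-shift separation reports PTEN activity, recombinant human enzyme, 1 h after compound addition. Single 25 uM duplicate screen, then concentration-response on actives; DMSO baseline.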
# [5] = target: rat Acetylcholinesterase (AChE), Ache (gene 83817) (UniProt P37136); experiment: NVS_ENZ_rAChE: NovaScreen (NVS) Enzymatic Assay for rat Acetylcholinesterase (AChE) (AID 2283233)
# In short: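 Compounds first screened at 25 uM in duplicate, then those passing threshold tested in concentration series up to 50 uM, against AChE from rat brain membranes. Enzyme activity read by absorbance at 0.33 h; inhibition scored versus DMSO.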
# [6] = target: rat Monoamine Oxidase, MAO-B, Peripheral (MAOBP), Maob (gene 25750) (UniProt P19643); experiment: NVS_ENZ_rMAOBP: NovaScreen (NVS) Enzymatic Assay for rat Monoamine Oxidase, MAO-B, Peripheral (MAOBP) (AID 2283242)
# [7] = test system: guinea pig Atrionatriuretic Peptide Receptor A (ANPA), gene 100135578; experiment: NVS_GPCR_gANPA: NovaScreen (NVS) G Protein-Coupled Receptor Assay for guinea pig Atrionatriuretic Peptide Receptor A (ANPA) (AID 2283291)
# In short: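 Displacement of specific radioligand from guinea pig cerebellum membranes was read by scintillation after 1 h. A duplicate single-point screen at 25 uM was followed by a concentration series up to 50 uM, analysed relative to DMSO.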
# [8] = target: Voltage-dependent N-type calcium channel subunit alpha-1B (Rattus norvegicus) (UniProt Q02294); experiment: NVS_IC_rCaChN: NovaScreen (NVS) Ion Channel Assay for rat Calcium Channel, Type N (CaChN) (AID 2283317)
# [9] = target: human Fibroblast Growth Factor Receptor 1 (FGFR1), FGFR1 (gene 2260) (UniProt P11362); experiment: NVS_ENZ_hFGFR1: NovaScreen (NVS) Enzymatic Assay for human Fibroblast Growth Factor Receptor 1 (FGFR1) (AID 2283159)
# In short: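 Cell-free recombinant kinase with fluorescent substrate, product separated by electrophoretic mobility shift; read 1 hour after dosing, loss of signal relative to DMSO. Initial screen in duplicate at 25 uM, actives followed in concentration series.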
# [10] = target: rat Monoamine Oxidase, MAO-B, Central (MAOBC), Maob (gene 25750) (UniProt P19643); experiment: NVS_ENZ_rMAOBC: NovaScreen (NVS) Enzymatic Assay for rat Monoamine Oxidase, MAO-B, Central (MAOBC) (AID 2283238)
# In short: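 Here MAO-B activity in rat brain preparations is quantified radiometrically, counts taken at 1.17 hours. Concentration-response runs reach 50 uM, with plate controls, and values are fitted as loss of signal from the DMSO baseline.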
# [11] = target: human Aurora Kinase A - serine/threonine-protein Kinase 6 (AurA), AURKA (gene 6790) (UniProt O14965); experiment: NVS_ENZ_hAurA: NovaScreen (NVS) Enzymatic Assay for human Aurora Kinase A - serine/threonine-protein Kinase 6 (AurA) (AID 2283142)
# In short: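 Recombinant human AurA activity read by fluorescence after mobility-shift separation of product from substrate; 1 hour incubation. Chemicals first run in duplicate at 25 uM, then concentration series to 50 uM if over threshold; fitted relative to DMSO.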
# [12] = target: human Ephrin type-A Receptor 2 (EphA2), EPHA2 (gene 1969) (UniProt P29317); experiment: NVS_ENZ_hEphA2: NovaScreen (NVS) Enzymatic Assay for human Ephrin type-A Receptor 2 (EphA2) (AID 2283155)
# In short: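 Enzyme activity of recombinant EphA2 read by fluorescence after mobility-shift separation, 1 h after dosing. Chemicals first tested at 25 uM (duplicate); those passing threshold run as concentration series, top 50 uM, single replicate, relative to DMSO.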
# [13] = target: human Neonicotinoid receptor (NNR), CHRNA2 (gene 1135) (UniProt Q15822); experiment: NVS_LGIC_hNNR_NBungSens: NovaScreen (NVS) Ligand-Gated Ion Channel Assay for human Neonicotinoid receptor (NNR) (AID 2283313)
# In short: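 Compounds first screened in duplicate at 25 uM, then actives re-tested in single-replicate dose series up to 50 uM. Binding measured as displacement of specific radioligand from neuroblastoma membrane receptors after 2 h, scintillation read on filters.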
# [14] = target: human Matrix Metalloproteinase-1 (MMP1), MMP1 (gene 4312) (UniProt P03956); experiment: NVS_ENZ_hMMP1: NovaScreen (NVS) Enzymatic Assay for human Matrix Metalloproteinase-1 (MMP1) (AID 2283181)
# In short: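 Cell-free fluorescent substrate assay of human MMP1, read after 1 h. A single 25 uM duplicate screen was followed by concentration series to a maximum of 50 uM for actives meeting threshold; inhibition analysed against DMSO baseline.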
# [15] = target: human MET Proto-Oncogene, Receptor Tyrosine Kinase (MET), MET (gene 4233) (UniProt P08581); experiment: NVS_ENZ_hMet: NovaScreen (NVS) Enzymatic Assay for human MET Proto-Oncogene, Receptor Tyrosine Kinase (MET) (AID 2283180)
# In short: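 Hits from a 25 uM duplicate screen were retested in concentration series up to 50 uM. Enzyme activity was measured by fluorescence after electrophoretic separation of product from substrate, 1 h after compound addition, relative to DMSO.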
# Sequence of human Fibroblast Growth Factor Receptor 1 (FGFR1), FGFR1 (gene 2260) (P11362 whole entry, looked up): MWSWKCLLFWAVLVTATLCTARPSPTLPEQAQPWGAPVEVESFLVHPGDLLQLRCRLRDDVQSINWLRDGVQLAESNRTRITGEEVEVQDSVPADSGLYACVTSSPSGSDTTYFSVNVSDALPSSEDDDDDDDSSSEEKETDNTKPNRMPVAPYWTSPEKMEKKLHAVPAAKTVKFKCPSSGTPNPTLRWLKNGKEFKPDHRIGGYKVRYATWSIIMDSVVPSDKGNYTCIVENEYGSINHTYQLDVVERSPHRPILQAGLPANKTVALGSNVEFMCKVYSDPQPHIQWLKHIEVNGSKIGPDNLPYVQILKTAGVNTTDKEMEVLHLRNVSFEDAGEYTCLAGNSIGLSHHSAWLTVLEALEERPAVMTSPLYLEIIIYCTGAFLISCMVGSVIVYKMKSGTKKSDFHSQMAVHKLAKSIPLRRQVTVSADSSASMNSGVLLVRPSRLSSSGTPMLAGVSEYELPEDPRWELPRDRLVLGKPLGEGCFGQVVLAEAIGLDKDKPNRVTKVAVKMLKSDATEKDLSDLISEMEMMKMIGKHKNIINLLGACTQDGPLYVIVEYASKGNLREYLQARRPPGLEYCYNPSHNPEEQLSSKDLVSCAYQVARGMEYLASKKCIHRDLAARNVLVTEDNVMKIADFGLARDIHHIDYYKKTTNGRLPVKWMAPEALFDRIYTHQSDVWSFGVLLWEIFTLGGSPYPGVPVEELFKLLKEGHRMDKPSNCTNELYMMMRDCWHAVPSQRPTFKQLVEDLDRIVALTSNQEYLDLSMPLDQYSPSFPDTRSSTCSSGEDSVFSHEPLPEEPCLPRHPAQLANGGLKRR
# Sequence of human Caspase 2 (CASP2), CASP2 (gene 835) (P42575 whole entry, looked up): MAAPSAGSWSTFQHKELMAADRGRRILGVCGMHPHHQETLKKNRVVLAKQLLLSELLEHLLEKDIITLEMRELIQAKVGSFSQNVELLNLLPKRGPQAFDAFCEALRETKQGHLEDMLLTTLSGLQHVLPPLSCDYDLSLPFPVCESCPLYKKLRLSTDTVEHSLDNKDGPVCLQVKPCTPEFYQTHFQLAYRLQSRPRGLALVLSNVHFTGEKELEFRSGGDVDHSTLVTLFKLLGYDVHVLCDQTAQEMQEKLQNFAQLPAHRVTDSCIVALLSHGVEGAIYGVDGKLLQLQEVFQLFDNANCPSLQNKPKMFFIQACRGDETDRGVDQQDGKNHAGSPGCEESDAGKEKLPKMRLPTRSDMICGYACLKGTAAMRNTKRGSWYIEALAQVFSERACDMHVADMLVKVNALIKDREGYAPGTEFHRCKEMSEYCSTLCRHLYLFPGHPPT
# Sequence of human Caspase 10 (CASP10), CASP10 (gene 843) (Q92851 whole entry, looked up): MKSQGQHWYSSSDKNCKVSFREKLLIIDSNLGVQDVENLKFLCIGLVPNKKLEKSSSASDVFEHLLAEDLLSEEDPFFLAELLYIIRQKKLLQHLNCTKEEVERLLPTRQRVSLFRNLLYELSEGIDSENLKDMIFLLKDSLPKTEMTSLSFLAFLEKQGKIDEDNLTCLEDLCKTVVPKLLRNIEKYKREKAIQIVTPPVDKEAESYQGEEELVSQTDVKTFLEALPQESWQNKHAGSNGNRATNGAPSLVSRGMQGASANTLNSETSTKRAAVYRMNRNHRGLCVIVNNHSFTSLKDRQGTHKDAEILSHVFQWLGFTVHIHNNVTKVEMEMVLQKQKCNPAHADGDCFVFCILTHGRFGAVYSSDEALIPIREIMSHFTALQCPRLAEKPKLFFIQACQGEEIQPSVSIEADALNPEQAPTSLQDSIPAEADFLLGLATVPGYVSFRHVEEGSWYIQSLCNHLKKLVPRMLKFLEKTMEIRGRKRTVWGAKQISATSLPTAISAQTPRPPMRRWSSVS
# Sequence of human Phosphatase and Tensin Homolog (PTEN), PTEN (gene 5728) (P60484 whole entry, looked up): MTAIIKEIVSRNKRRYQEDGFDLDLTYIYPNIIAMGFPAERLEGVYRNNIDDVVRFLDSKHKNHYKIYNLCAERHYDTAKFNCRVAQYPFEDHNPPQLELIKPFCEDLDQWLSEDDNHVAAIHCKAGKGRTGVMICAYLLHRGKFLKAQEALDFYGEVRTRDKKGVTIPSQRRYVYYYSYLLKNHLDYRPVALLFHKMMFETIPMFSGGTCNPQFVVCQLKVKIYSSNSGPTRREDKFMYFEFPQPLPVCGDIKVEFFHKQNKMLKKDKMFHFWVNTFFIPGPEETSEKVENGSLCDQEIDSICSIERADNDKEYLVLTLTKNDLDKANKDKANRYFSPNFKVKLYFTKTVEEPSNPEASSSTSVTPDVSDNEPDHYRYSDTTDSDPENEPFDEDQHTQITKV
# Sequence of rat Acetylcholinesterase (AChE), Ache (gene 83817) (P37136 whole entry, looked up): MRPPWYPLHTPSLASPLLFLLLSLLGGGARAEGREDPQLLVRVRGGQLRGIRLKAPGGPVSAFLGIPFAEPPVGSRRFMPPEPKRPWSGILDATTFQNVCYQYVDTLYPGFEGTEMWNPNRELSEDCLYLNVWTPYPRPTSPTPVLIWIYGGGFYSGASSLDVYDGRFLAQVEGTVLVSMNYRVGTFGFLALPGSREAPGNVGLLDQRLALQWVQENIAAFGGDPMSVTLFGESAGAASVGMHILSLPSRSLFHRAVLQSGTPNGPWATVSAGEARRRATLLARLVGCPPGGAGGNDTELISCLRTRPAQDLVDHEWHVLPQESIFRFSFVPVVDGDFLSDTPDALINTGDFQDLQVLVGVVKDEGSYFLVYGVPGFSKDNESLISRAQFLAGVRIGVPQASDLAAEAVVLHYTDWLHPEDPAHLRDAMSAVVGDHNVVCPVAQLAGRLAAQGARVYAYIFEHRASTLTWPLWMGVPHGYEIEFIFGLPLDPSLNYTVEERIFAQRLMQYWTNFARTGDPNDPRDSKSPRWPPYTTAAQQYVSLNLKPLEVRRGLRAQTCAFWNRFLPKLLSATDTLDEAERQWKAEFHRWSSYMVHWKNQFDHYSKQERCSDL
# Sequence of human Protein Tyrosine Phosphatase Non-receptor Type 2 (PTPN2), PTPN2 (gene 5771) (P17706 whole entry, looked up): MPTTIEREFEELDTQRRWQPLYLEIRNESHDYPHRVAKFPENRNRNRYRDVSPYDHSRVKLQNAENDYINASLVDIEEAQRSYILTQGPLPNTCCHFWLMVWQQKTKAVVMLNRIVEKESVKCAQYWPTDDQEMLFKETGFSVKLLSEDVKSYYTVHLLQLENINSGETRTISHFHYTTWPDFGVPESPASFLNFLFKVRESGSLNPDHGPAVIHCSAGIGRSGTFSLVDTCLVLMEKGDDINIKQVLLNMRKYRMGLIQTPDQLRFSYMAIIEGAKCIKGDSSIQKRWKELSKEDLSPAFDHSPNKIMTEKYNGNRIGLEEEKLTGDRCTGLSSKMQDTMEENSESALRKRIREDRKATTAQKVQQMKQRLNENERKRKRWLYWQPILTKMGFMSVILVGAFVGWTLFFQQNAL
# Sequence of human Ephrin type-A Receptor 2 (EphA2), EPHA2 (gene 1969) (P29317 whole entry, looked up): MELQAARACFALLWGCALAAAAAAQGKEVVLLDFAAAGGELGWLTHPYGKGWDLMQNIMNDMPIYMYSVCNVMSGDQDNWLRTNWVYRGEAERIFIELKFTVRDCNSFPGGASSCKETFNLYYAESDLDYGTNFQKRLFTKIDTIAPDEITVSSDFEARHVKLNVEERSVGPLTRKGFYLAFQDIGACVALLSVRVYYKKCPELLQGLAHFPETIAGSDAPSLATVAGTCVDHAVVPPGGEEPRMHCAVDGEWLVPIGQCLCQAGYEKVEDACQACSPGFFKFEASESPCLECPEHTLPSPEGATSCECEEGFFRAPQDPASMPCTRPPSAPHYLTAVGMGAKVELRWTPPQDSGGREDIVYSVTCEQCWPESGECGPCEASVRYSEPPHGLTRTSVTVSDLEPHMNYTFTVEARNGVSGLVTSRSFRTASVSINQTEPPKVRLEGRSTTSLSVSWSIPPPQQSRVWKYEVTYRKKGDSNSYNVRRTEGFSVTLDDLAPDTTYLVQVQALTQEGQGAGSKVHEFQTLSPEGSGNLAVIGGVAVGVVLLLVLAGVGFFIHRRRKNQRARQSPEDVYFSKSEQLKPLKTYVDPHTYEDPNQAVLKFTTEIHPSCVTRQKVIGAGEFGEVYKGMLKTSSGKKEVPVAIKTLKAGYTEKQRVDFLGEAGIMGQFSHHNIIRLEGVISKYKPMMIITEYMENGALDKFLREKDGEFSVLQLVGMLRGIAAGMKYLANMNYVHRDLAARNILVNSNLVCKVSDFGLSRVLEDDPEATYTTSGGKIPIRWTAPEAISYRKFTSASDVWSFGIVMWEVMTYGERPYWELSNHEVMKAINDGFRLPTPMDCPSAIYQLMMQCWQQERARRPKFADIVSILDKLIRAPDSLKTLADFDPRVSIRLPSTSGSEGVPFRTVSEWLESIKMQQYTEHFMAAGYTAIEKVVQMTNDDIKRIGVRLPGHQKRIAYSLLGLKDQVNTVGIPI
# Sequence of human Neonicotinoid receptor (NNR), CHRNA2 (gene 1135) (Q15822 whole entry, looked up): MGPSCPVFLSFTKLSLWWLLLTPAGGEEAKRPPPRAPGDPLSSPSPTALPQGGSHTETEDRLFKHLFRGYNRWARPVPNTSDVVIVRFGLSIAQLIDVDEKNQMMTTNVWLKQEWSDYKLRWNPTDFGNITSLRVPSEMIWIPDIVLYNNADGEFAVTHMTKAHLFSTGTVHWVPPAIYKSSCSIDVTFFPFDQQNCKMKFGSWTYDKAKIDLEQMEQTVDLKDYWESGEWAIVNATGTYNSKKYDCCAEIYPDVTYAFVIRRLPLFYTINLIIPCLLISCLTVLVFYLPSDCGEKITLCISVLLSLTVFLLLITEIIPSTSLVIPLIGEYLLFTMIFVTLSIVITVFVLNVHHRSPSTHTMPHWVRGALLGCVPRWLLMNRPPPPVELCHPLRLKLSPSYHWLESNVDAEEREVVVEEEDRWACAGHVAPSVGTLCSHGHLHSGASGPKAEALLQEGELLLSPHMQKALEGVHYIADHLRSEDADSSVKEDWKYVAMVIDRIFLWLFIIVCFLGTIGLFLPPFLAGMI
smiles,measurement,setting,value
c1ccc(Nc2ccccc2)cc1,outcome,[1],inactive
same,outcome,[2],inactive
CCN(Cc1cccc(S(=O)(=O)O)c1)c1ccc(C(=C2C=CC(=[N+](CC)Cc3cccc(S(=O)(=O)O)c3)C=C2)c2ccccc2S(=O)(=O)[O-])cc1,outcome,[3],inactive
same,outcome,PPP2CA (gene 5515),inactive
O=C(O)c1[nH]n(-c2ccc(S(=O)(=O)O)cc2)c(=O)c1N=Nc1ccc(S(=O)(=O)O)cc1,outcome,[3],inactive
same,outcome,[1],inactive
same,outcome,[4],inactive
Cc1nccn1-c1ccc(Sc2cccc(C3(C(N)=O)CCOCC3)c2)cc1,outcome,[1],inactive
same,outcome,[5],inactive
same,outcome,[6],inactive
same,outcome,[7],inactive
same,outcome,[8],inactive
O=C1CCC(N2C(=O)c3ccccc3C2=O)C(=O)N1 (stereo unspecified),outcome,[1],inactive
CCOC(=O)c1ccc(O)cc1,outcome,[1],inactive
same,outcome,[9],inactive
same,outcome,[10],inactive
N[C@@H](Cc1c[nH]c2ccccc12)C(=O)O,outcome,[1],inactive
c1ccc2c(c1)Cc1ccccc1-2,outcome,[1],inactive
CNCc1cc(F)ccc1Oc1ccc(Cl)c(Cl)c1,outcome,[1],inactive
CC1=C(/C=C/C(C)=C/C=C/C(C)=C/CO)C(C)(C)CCC1,outcome,[11],inactive
same,outcome,[12],inactive
same,outcome,[9],inactive
NC(=O)N(O)[C@@H]1C=C[C@H](Oc2cccc(Oc3ccc(F)cc3)c2)C1,outcome,[1],inactive
same,outcome,[9],inactive
same,outcome,[5],inactive
same,AC50,[13],41.2 µM (active)
CC(C)(O)c1coc(S(=O)(=O)NC(=O)Nc2c3c(cc4c2CCC4)CCC3)c1,outcome,[1],inactive
same,outcome,[14],inactive
same,outcome,[4],inactive
CCCCCCCCCCCCCCOS(=O)(=O)O,outcome,[3],inactive
same,AC50,[15],18.5 µM (active)
C[C@@H](Oc1ccc(CNC(=O)c2cccnc2Oc2ccc3c(c2)OCO3)c(F)c1)C(=O)O,outcome,[1],inactive
same,outcome,[8],inactive
Cc1cccc2ccccc12,outcome,[1],inactive
CC(C)COC(=O)CCCCC(=O)OCC(C)C,outcome,[1],inactive
same,outcome,[8],inactive
